# PLK1 PBD inh: qHTS for Inhibitors of PLK1-PDB (polo-like kinase 1 - polo-box domain): Primary Screen; Plk1 PBD binding of FITC phosphopeptide, fluorescence polarization; actives 2.8% (n = 360,000); Potency, µM, without a hit: max response, negative = inhibition, hits mostly inhibitors; Serine/threonine-protein kinase PLK1 (Homo sapiens), P53350; note: series mostly up to about 57 µM; % is set by controls: 0 for no effect and ±100 for the full control effect; nearly all actives have a fitted effect of over 65% in size
# HP1b chromo inh: HTS for Inhibitors of HP1-beta Chromodomain Interactions with Methylated Histone Tails; AlphaScreen HP1-beta / biotin-H3K9me3 peptide binding; Potency, µM (series often up to 114 µM), without a hit: at the highest dose activity change, negative = inhibition, hits mostly inhibitors; actives 0.56% (n = 390,000); AID 540317, 2011; note: nearly all actives have a fitted effect of over 70% in size
#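 Compound inhibition of the preformed complex between 50 nM HP1-beta and 50 nM biotinylated H3K9me3 peptide was read by AlphaScreen. Buffer was PBS pH 7.4 with 0.01% Tween-20. Incubations ran 30 min at room temperature, with 10 ug/mL donor/acceptor beads.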
# JMJD2A Tudor inh: qHTS Assay for Inhibitors of JMJD2A-Tudor Domain; Lysine-specific demethylase 4A (Homo sapiens), O75164; AlphaScreen JMJD2A-Tudor / H3K4me3 peptide binding; Potency, µM (titrated, usually from 114 µM), without a hit: at the top dose activity change, negative = inhibition, actives largely listed as inhibitors; actives 4.4% (n = 390,000); note: % is set by controls: 0 for no effect and ±100 for the full control effect; nearly all actives have a fitted effect of over 50% in size
# BAZ2B inh: qHTS Assay for Inhibitors of BAZ2B. actives 4.4% (n = 360,000). Bromodomain adjacent to zinc finger domain protein 2B (Homo sapiens), Q9UIF8. AID 504333, 2011. AlphaScreen BAZ2B-H3K14Ac peptide displacement. Potency, µM (titrated, usually from 114 µM), without a hit: at the highest dose activity change, negative = inhibition, most hits filed as inhibitors; note: % is set by controls: 0 for no effect and ±100 for the full control effect; nearly all actives have a fitted effect of over 60% in size
#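 Compounds, titrated to a top concentration of 110 uM, were incubated 30 min at room temperature with preformed BAZ2B/acetyl-K14 H3 peptide complex (50 nM each). Proximity signal was measured by AlphaScreen after 20 min with beads.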
# G9a inh: qHTS Assay for Inhibitors of Histone Lysine Methyltransferase G9a; G9a H3K9 monomethylation, AlphaScreen, 2 h; Potency, µM (series often up to 102 µM), for the others: at the highest dose activity, negative = inhibition, actives largely listed as inhibitors; AID 504332, 2011; Histone-lysine N-methyltransferase EHMT2 (Homo sapiens), Q96KQ7; actives 8.8% (n = 350,000); note: % is set by controls: 0 for no effect and ±100 for the full control effect; nearly all actives have a fitted effect of over 75% in size
#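 G9a (20 nM) was preincubated 15 min with compound, then reacted 2 h at room temperature with 500 nM biotin-H3K9 peptide and 20 µM SAM. Monomethyl-H3K9 detected by AlphaScreen using anti-H3K9me1 antibody.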
# Sfp inh: qHTS Assay for Inhibitors of Bacillus subtilis Sfp phosphopantetheinyl transferase (PPTase); 4'-phosphopantetheinyl transferase ffp (Bacillus subtilis), Q9F4F7; Biochemical Sfp PPTase activity, qHTS; Potency, µM, without a hit: largest response in the series, negative = inhibition, actives largely listed as inhibitors; actives 3.5% (n = 310,000);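 note: the enzyme is Sfp with the accession as filed and its product quenches rhodamine fluorescence; 0% = enzyme reaction without inhibitor and -100% = no enzyme wells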
#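 With Hepes-Na pH 7.6 buffer containing 10 mM MgCl2, Sfp (15 nM) modified BHQ-2-YbbR (12.5 uM) using rhodamine-CoA (5 uM). Two reads 30 minutes apart at 525/598 nm yielded each well's rate.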
# Numbers without * were called inactive; ? = inconclusive; . = no result shown; [ ] = another dose, or the depositor's remark. Shown are actives, neighbours in structure and some others; about 12% of the full set was active somewhere. Calls come from the whole dose curve; as a rule, active = well fitted curve in the direction sought with a large enough effect; inconclusive = small, poorly fitted or top-dose-only effect, or another doubt; inactive = no such curve, though single readings can be large; an effect the other way counts as inactive or inconclusive. Potency is the fitted concentration of half-maximal effect.
SMILES,PLK1 PBD inh,HP1b chromo inh,JMJD2A Tudor inh,BAZ2B inh,G9a inh,Sfp inh
CCCn1c(C)nc2c(NCC(C)(C)CN(C)C)nc(C)nc21,.,.,.,.,.,21%
CC(=O)c1cccc(S(=O)(=O)Nc2ccccc2N2CCOCC2)c1,-10%,40%,-6%,.,.,.
O=C(c1ccccc1)n1c(=O)cc[nH]c1=O,-15%,33%,-8%,11%,19%[2.33 µM],.
Cc1[nH]c2ccc(C(=O)OCC(=O)Nc3cccc(S(N)(=O)=O)c3)cc2c1C,-3%,-8%,?,?,18%[12.7 µM],.
COc1ccc(NC(=S)NC(=O)c2csnn2)cc1,3%,25%,-9%,-27%,32µM*,-25%
COc1ccc(N2CCN(C(c3cccs3)c3nnnn3C3CCCC3)CC2)cc1 (stereo not drawn),0%,-27%,?,?,?,12%
CCC(=O)Nc1sc2c(c1C#N)CC(C)(CC)OC2 (stereo not drawn),?,-17%,11%,0%[57.1 µM],-16%[12.7 µM],56µM*
Cc1ccc(-n2c(C)cc(/C=C3\NC(=O)NC3=O)c2C)c(C)c1,21µM*,?,35µM*,40µM*,?,-24%
CN(C)c1ccc(NC(=O)COC(=O)c2cc(Cl)ccc2[N+](=O)[O-])cc1,-10%,50µM*,25µM*,35µM*,6.3µM*,0%
N#Cc1ccsc1NC(=O)CCN1C(=O)C2CCCCC2C1=O (stereo not drawn),-5%,5%[57 µM],-12%,.,.,.
O=C(CSc1nncs1)Nc1ccc2[nH]c(=O)[nH]c2c1,1%,31%,-15%,0%,11µM*,.
CN(C)S(=O)(=O)c1ccc(NC(=O)CSc2nnc(-c3ccco3)o2)cc1,-8%,29%,-7%,.,.,.
O=C(O)COc1ccccc1/C=N/NC(=O)c1ccc(F)cc1,-7%,16%,-16%,?,45µM*,-29%
CN(C)/C=N/c1c(C#N)cnn1-c1ccc(F)c(Cl)c1,.,.,.,.,.,3%
O=C(NCCc1ccc(Cl)cc1)C(=O)NCC(c1cccs1)S(=O)(=O)c1ccccc1 (stereo not drawn),.,5%[57 µM],-15%,5%,-1%[59 µM],.
COc1cc(/C=C2/NC(=O)N(Cc3ccccc3F)C2=O)cc(OC)c1O,-4%,33%,-20%,1%,35µM*,-14%
COc1cc(C(=S)N2CCOCC2)ccc1OC(=O)c1cc(OC)c(OC)c(OC)c1,?,-16%,-32%,-29%,14µM*,50µM*
Cc1cccc(CNc2ncncc2-c2ccccc2CN(C)C)c1,.,.,.,.,25%[0.501 µM],10%
C=C1C(=O)[C@@]23[C@H](O)C[C@@H]4C(C)(C)CC[C@H](O)[C@]4(C)[C@@H]2C[C@H](O)[C@@H]1[C@H]3O,-12%,50%,-6%,16%,-2%,45µM*
c1ccc(-c2nnc(CN3CCCCC3)o2)cc1,2%,33%,-1%,-8%,3%,?
Cc1cc(C(=O)COc2cc(F)ccc2[N+](=O)[O-])c(C)n1C1CC1,-7%,-7%,?,?,35µM*,4%
Cc1ccc(Nc2nnc(SCC(=O)c3ccc(O)cc3O)s2)cc1,-26%,-9%,-33%,-13%,32µM*,-5%
COc1cccc(/C=N/NC(=O)C(=O)N2CCCC2)c1O,-5%,31%,79µM*,16µM*,?,22%
CCOC(=O)c1ccc(NC(=O)COc2ccccc2CNCCc2ccccc2)cc1,-3%,11%,-30%,15%,-50%,50µM*
Cc1ccc(-c2cc(-c3ccc4c(c3)OCO4)c(C#N)c(N)n2)o1,-24%,33%,7%,.,?,10µM*
CC(C)(C)CN1CCNC(=O)C1CC(=O)N1CCN(c2ccccc2)CC1 (stereo not drawn),-6%,28%,-22%,-20%,56µM*,-28%
